Screen size: about 420,000 compounds; about 64,000 (15%) were called active. Not shown: some 27% with an inconclusive outcome. The call rests on the fitted dose curve; in most records, active means well fitted inhibition curve with a large enough effect; inconclusive means small, poorly fitted or top-dose-only effect; inactive means flat fitted curve, though single readings scatter. The list is a sample of the results. Where a call stands in place of a potency, no number is given.
Assay: qHTS for Inhibitors of human tyrosyl-DNA phosphodiesterase 1 (TDP1): qHTS in cells in absence of CPT; further: nearly all actives have a fitted effect of over 55% in size
Details: DT40 Tdp1-/- hTDP1 cells, no CPT, ATP luminescence, 48 h; activity change, negative = growth inhibition: at 46.2 µM (top of the series)
Method in brief: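 Chicken DT40 Tdp1-/- cells complemented with human TDP1, screened without camptothecin (DMSO vehicle only), 400 cells/well. Compounds pin-transferred, cells incubated at 37 °C for at least 48 hr. Growth read as ATP-dependent luminescence (CellTiter-Glo, 30 min at RT).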
Potency means the concentration at half of the fitted maximal effect.

SMILES	Potency
Cc1ccc(CNC(=O)COC(=O)C2CCC2)cc1	inactive
C[C@H](NC(=O)c1ccccc1)C(=O)OCC(=O)c1c[nH]c2ccccc12	inactive
COc1ccc(S(=O)(=O)NCCSc2nnnn2-c2ccccc2)cc1	inactive
O=C(CN1CCCCC1)Nc1ccccc1C(=O)NC1CC1	inactive
CCN(CC)C(=O)CSc1nnc(C2CCCCC2)o1	inactive
COc1ccc(C(=O)NN2C(=O)C3C(c4ccccc4)C=CC(c4ccccc4)C3C2=O)cc1 (stereo not drawn)	inactive
COC(=O)CNC(=O)c1cc(-c2ccncc2)nc2ccccc12	inactive
CN1C(=O)/C(=N/OC(=O)c2ccccc2Br)c2ccccc21	inactive
C/C(=N\NC(=O)c1ccc2ccccc2c1)c1cccnc1	inactive
Cc1c(Cc2ccccc2)c(=O)oc2cc(OCC(N)=O)ccc12	inactive
O=C(COC(=O)c1ccc(NS(=O)(=O)c2cccs2)cc1O)Nc1ccc(F)cc1	inactive
COC(=O)c1ccc(NC(=O)c2cc3c(CO)cnc(C)c3oc2=Nc2cccc(C(N)=O)c2)cc1	inactive
CCN1CCN(CCCCOc2ccccc2F)CC1	inactive
Cc1onc(-c2ccccc2)c1C(=O)N1CCOCC1	inactive
Cc1c(C(=O)NCCN2C(=O)S/C(=C\c3cccs3)C2=O)cccc1[N+](=O)[O-]	inactive
COc1cccc(Cn2c(=O)cnc3cncnc32)c1	0.731 µM (active)
COc1ccc(/C=N\NC(=O)c2sc(N)nc2C)cc1OC	inactive
O=C(CN1CCN(c2cccc(Cl)c2)CC1)Nc1ccc(S(=O)(=O)N2CCOCC2)cc1	8.2 µM (active)
O=C(CN1CCN(Cc2ccccc2)CC1)NC(c1ccccc1)c1ccccc1	23.1 µM (active)
Cn1c(=O)cc(SCC(=O)N2CCN(C(=O)c3ccco3)CC2)c2ccccc21	inactive
CC(=O)c1sc(NC(=O)c2ccc(C)cc2)nc1C	inactive
O=C(NCCS(=O)(=O)NCc1ccc(F)cc1)c1ccccc1	inactive
O=C(CSc1nnc(N2CCOCC2)n1-c1cccc(F)c1)N1CCN(c2ccccn2)CC1	inactive
Nc1ncnc2c1ncn2[C@@H]1O[C@H](C(=O)N2CCCN(Cc3ccccc3F)CC2)[C@@H](O)[C@H]1O	inactive
Cc1ccc(C(=O)Nc2ccn(C)n2)cc1	inactive
O=C(Nc1cccc2c1N(C(=O)c1ccco1)CCC2)c1ccco1	inactive

SMILES	Potency
COc1ccc(C(C)=O)cc1CSc1nc2nc(C)cc(C)n2n1	inactive
CC(=O)Nc1ccc(NC(=O)CSc2nnnn2-c2ccccc2F)cc1	inactive
O=C(c1cc(-c2ccccc2O)on1)N1CCCC1	inactive
CCCSc1ncc(Cl)c(C(=O)Nc2c(C(=O)Nc3ccccc3)oc3ccccc23)n1	inactive
CSCC[C@H](NC(=O)N1CCn2c1nc1ccccc12)C(=O)NCc1ccc2c(c1)OCO2	inactive
COC(=O)C1=C(C)N(C)C(=S)NC1c1cc(OC)ccc1OC (stereo not drawn)	inactive
CN(Cc1nc(-c2cnccn2)no1)Cc1n[nH]c2c1CCCCC2	inactive
O=C(c1ccc(Cl)cc1)N1N=C(c2ccccn2)CC1(O)C(F)(F)F (stereo not drawn)	14.6 µM (active)
Cc1cccc(/C=N/NC(=O)CNc2cccc3ccccc23)n1	13 µM (active)
CN(C)c1nc(N)nc(CSc2ccccn2)n1	inactive
O=C(COC(=O)c1cccc(Cl)c1)Nc1ccc2[nH]c(=O)[nH]c2c1	inactive
O=C(NCc1cccnc1)c1ccc(CS(=O)(=O)c2ccc(Br)cc2)o1	14.6 µM (active)
CCCCOc1ccc(CN2C(=O)C(=O)c3cc(Br)cc(C)c32)cc1OC	1.16 µM (active)
CC1CCCCC1NC(=O)CN1CCC(O)(c2ccc3c(c2)OCO3)CC1 (stereo not drawn)	inactive
COc1ccccc1C1SCCN1C(=O)c1ccc([N+](=O)[O-])cc1 (stereo not drawn)	inactive
CC(=O)Nc1ccc(S(=O)(=O)Nc2cc(C)cn(Cc3ccc(C)cc3)c2=O)cc1	11.6 µM (active)
Cc1ccc(Nc2nc(N)nc(CN3CCN(Cc4ccccc4)CC3)n2)cc1Cl	16.4 µM (active)
O=C(COC(=O)c1ccncc1)Nc1ccc2c(c1)OCO2	inactive
O=C(Nc1cccc(F)c1)c1coc(=O)c(Br)c1	2.31 µM (active)
Cc1cc(NC(=O)[C@H](C)NC(=O)c2ccco2)ccc1Br	inactive
O=C(CN1CCCCC1)NC(=O)Nc1ccccc1F	inactive
COc1ccc(S(=O)(=O)NC(=O)C2(C)CCN2C(=O)COc2ccc(Cl)cc2)cc1 (stereo not drawn)	inactive
CCOc1ccc(C2C(C#N)=C(N)N(N(C)C)C3=C2C(=O)CCC3)cc1 (stereo not drawn)	inactive
CCOc1ccc(N(CC)S(=O)(=O)N2CCCC(C(=O)Nc3ccc(C(C)=O)cc3)C2)cc1 (stereo not drawn)	23.1 µM (active)
CN1CCN(c2ccc(NC(=O)c3ccc4c(c3)OCCO4)cc2Cl)CC1	inactive
CC1=C(c2ccc(C)cc2)S(=O)(=O)NC1=NCCCN1CCN(c2cc(C)ccc2C)CC1	3.66 µM (active)

SMILES	Potency
O=[N+]([O-])c1cc(-c2nc(-c3ccccc3)no2)ccc1NCc1ccco1	inactive
O=C(O)C(F)(F)C(NCc1ccccc1)c1ccccc1 (stereo not drawn)	inactive
Cn1cc(CCC(=O)NCc2ccc3c(c2)OCO3)c2ccccc21	inactive
CCOCCCNC(=S)Nc1ccc2nc(N3CCN(CC)CC3)cc(C)c2c1	inactive
CCCCCc1c(-c2cccc(Br)c2)ncn1CCc1ccccc1OC	18.4 µM (active)
COc1ccc(N2C(=O)CNC2=S)cc1	inactive
O=C(COC(=O)c1cccc(Cl)c1)NC1CCCCCCC1	inactive
COc1cccc(CNCc2c(C(=O)O)n(Cc3ccc(C)cc3)c3cc(C)ccc23)c1OC	16.4 µM (active)
Cc1[nH]n(-c2ccccc2)c(=O)c1N=Nc1ccccc1C(=O)N1CCCCC1	inactive
CN(C)CCCN(C(=O)c1ccc(S(=O)(=O)N2CCCCCC2)cc1)c1nc2ccc(Br)cc2s1	18.4 µM (active)
O=C(CCN1CCN(c2ccccc2)CC1)NNC(=S)Nc1ccccc1	inactive
COCCN(Cc1nc(-c2ccc(C(F)(F)F)cc2)no1)C(C)C	inactive
Cc1cc(C(=O)Nc2c(C)n(C)n(-c3ccccc3)c2=O)cs1	inactive
COC(=O)c1c(C)cc(O)c(C)c1O	inactive
COc1ccc(C(=S)Nc2ccccc2)cc1	inactive
COc1cc2nc(Cl)nc(NCCO)c2cc1OC	inactive
COc1ccc(NS(=O)(=O)c2cc(NC(=O)/C=C/c3cc(OC)c(OC)c(OC)c3)ccc2N2CCCCC2)cc1	inactive
Cc1c(C(=O)NCCCc2ccccc2)cccc1[N+](=O)[O-]	inactive
CCN1C(=O)c2ccccc2Sc2ccc(NC(=O)Cc3ccc(OC)cc3)cc21	inactive
CC(NC(=O)c1cc(=O)[nH]c2ccccc12)c1ccc(F)cc1F (stereo not drawn)	inactive
CC(=O)c1cccc(-c2cnc3c(NC=O)cc(-c4ccc(N(C)C)cc4)cn23)c1	8.2 µM (active)
c1cc(-n2cnnn2)ccc1NC1=NCCC1	inactive
CN(C)C(=O)c1cccn(Cc2cccc(C(F)(F)F)c2)c1=O	inactive
CCCCN1C(=O)/C(=C2/C=CC=CN2C)SC1=S	inactive
Cc1ccc(NC(=O)CN2CCC(C(N)=O)CC2)cc1[N+](=O)[O-]	inactive
N#Cc1c(-c2cccs2)nc(SCC(=O)c2ccc(Br)cc2)[nH]c1=O	inactive

SMILES	Potency
CC(Cc1cccs1)NC(=O)c1cccc(Cl)c1 (stereo not drawn)	inactive
O=S1(=O)CC(N2CCSCC2)CN1Cc1cn(Cc2cccc(Cl)c2)nn1 (stereo not drawn)	inactive
COc1ccccc1NC(=O)CN1C(=O)c2ccccc2Sc2ccc(C(=O)N3CCCC3)cc21	inactive
Cc1c(NC(=O)c2cc(-c3ccc(Cl)s3)nc3ccccc23)c(=O)n(-c2ccccc2)n1C	16.4 µM (active)
CCOc1ccc(-c2nnc(-c3ccco3)o2)cc1	inactive
O=C(CCc1ccccc1)NNC(=O)c1ccc(Br)cc1	inactive
CCOC(=O)c1nnn2c3ccccc3c(=O)n(C)c12	inactive
Nc1ccccc1/C=N\N=C/c1ccccc1N	inactive
CS(=O)(=O)c1ccc2nc(NC(=O)c3ccc(Cl)nc3)sc2c1	inactive
Cc1oc2c(c1C(=O)N1CCOCC1)C(=O)c1ccccc1C2=O	2.59 µM (active)
Cn1c(=O)n(C)c2cc(S(=O)(=O)Nc3ccc(F)cc3)ccc21	20.6 µM (active)
Cc1nn(Cc2ccccc2)c(C)c1C(=O)N1CCN(CC(=O)Nc2ccccc2Cl)CC1	23.1 µM (active)
Cc1nn(CC(=O)Nc2ccc3c(c2)OCO3)c(C)c1[N+](=O)[O-]	inactive
Cc1ccc2nc(/C(C#N)=C/c3ccccc3F)[nH]c2c1	18.4 µM (active)
CSc1ccc(/C=N/N2CCN(Cc3ccccc3Cl)CC2)cc1	inactive
CC1(c2ccc(Cl)cc2Cl)NC(=O)N(CC(=O)Nc2cccnc2Cl)C1=O (stereo not drawn)	inactive
Cc1cc(N/N=C\c2ccc(Br)cc2)nc(-n2nc(C)cc2C)n1	2.91 µM (active)
COc1ccc(C(=O)COC(=O)C(O)c2ccccc2)c(OC)c1 (stereo not drawn)	inactive
CCC(CO)Oc1cc(NC(=O)c2ccc(Cl)cc2)c2ncn(C(C)C)c2c1 (stereo not drawn)	inactive
Nc1ccn(CC(=O)N2CCN(c3ccccn3)CC2)c(=O)n1	inactive
Cc1ccsc1CNn1cnnc1SCc1ccccc1F	inactive
NC(=O)C(=O)N/N=C/c1ccc([N+](=O)[O-])o1	15 µM (active)
Cc1cc(NC(=O)COC(=O)c2ccc(F)c(S(=O)(=O)N3CCOCC3)c2)no1	inactive
COc1cc(C)c(CN2CCc3nnc(C(C)NC(=O)c4cccnc4)n3CC2)cc1C (stereo not drawn)	inactive
Cn1c(SCC(=O)N2CCCC2)nnc1-c1ccc2c(c1)OCO2	inactive
